# Records with an inconclusive call do not appear. Entries that show only a call come without a potency. Activity calls are given as the source filed them. Calls follow the shape of the dose curve; as a rule, active = well fitted curve in the direction sought with a large enough effect in the repeat runs; inconclusive = weak or mixed curves; inactive = no such curve, though single readings can be large; an effect the other way counts as inactive or inconclusive.
# Test system: not listed separately
# Test: qHTS assay to identify small molecule antagonists of the constitutive androstane receptor (CAR) signaling pathway - cell viability counter screen (AID 1224837); also: nearly all actives have a fitted effect of over 45% in size
# Settings: HepG2-CYP2B6-hCAR viability, CellTiter-Fluor, 23 h, co-treated with 50 nM CITCO; series mostly up to 92.4 µM
# In short: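 Cytotoxicity counter-screen: CellTiter-Fluor fluorescence after 23 h compound exposure (15-point qHTS) in double-stable HepG2-CYP2B6-hCAR cells, with 50 nM CITCO added.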
row,Structure (SMILES),Potency
1,COc1ccc2cc([C@H](C)C(=O)O)ccc2c1,inactive
2,Cc1ccc(S(N)(=O)=O)cc1,inactive
3,C=CCOC(=O)c1ccccc1C(=O)OCC=C,inactive
4,C#C[C@]1(O)CC[C@H]2[C@@H]3CCC4=CC(=O)CC[C@@H]4[C@H]3CC[C@@]21C,inactive
5,OCc1cccnc1,inactive
6,O=C(O)[C@H](O)[C@@H](O)[C@H](O)[C@H](O)CO,inactive
7,O=S(=O)(O)c1ccc2ccccc2c1,inactive
8,CCCCC(CC)COC(=O)C(C#N)=C(c1ccccc1)c1ccccc1 (configuration not stated),inactive

# Molecular target: Nuclear receptor subfamily 1 group I member 3 (Homo sapiens) (UniProt Q14994)
# Test: qHTS assay to identify small molecule antagonists of the constitutive androstane receptor (CAR) signaling pathway (AID 1224838);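 also: HepG2 cells stably expressing hCAR with CYP2B6 luciferase reporter stimulated by CITCO; nearly all actives have a fitted effect of over 40% in size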
# Settings: HepG2-CYP2B6-hCAR luciferase, CITCO-stimulated, 24 h; series mostly up to 92.4 µM
# In short: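 Antagonism measured as luciferase signal (ONE-Glo, 30 min, room temperature) in CAR-stimulated cells: HepG2-CYP2B6-hCAR double-stable line exposed 24 hr at 37 C to compound in a 15-point series plus 50 nM CITCO.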
# Nuclear receptor subfamily 1 group I member 3 (Homo sapiens), sequence (Q14994 whole entry, looked up): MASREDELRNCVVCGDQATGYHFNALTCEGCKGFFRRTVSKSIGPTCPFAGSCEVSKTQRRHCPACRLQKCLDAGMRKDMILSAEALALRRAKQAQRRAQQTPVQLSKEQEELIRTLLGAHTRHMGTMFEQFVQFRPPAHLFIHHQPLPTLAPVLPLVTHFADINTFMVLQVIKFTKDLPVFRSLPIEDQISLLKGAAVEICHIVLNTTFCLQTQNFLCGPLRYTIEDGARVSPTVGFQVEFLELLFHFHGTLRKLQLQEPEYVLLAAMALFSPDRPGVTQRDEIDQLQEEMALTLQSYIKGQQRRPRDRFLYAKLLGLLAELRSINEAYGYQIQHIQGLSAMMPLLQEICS
row,Structure (SMILES),Potency
1,Cc1ccc2oc(=O)ccc2c1,inactive
2,c1ccc(OCCOc2ccccc2)cc1,inactive
3,CCCSc1ccc2nc(NC(=O)OC)[nH]c2c1,inactive
4,COc1ccc2cc([C@H](C)C(=O)O)ccc2c1,inactive

# From PubChem BioAssay (Tox21)
